Records with an inconclusive call do not appear. Activity calls are given as the source filed them. Calls follow the shape of the dose curve; as a rule, active = well fitted curve in the direction sought with a large enough effect; inconclusive = small, poorly fitted or top-dose-only effect, or another doubt; inactive = no such curve, though single readings can be large; an effect the other way counts as inactive or inconclusive.
Legend:
[1] = target: Glutathione peroxidase 1 (Homo sapiens) (UniProt P07203); assay: Primary qHTS Assay for Inhibitors of Recombinant Selenoprotein Glutathione Peroxidase 1 (GPX1) (AID 1845191); also: nearly all actives have a fitted effect of over 65% in size; also: potency is read from the fitted curve at half-maximal effect
Procedure, shortened: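 NADPH consumption tracked by fluorescence at 340/450 nm between t=0 and t=15 min, room temperature. Final mix: 10 nM GPX1, 100 nM glutathione reductase, 1 mM GSH, 0.5 mM NADPH, 0.5 mM cumene hydroperoxide, 0.01% BSA; 30 min compound–enzyme preincubation.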

[2] = target: Phospholipid hydroperoxide glutathione peroxidase GPX4 (Homo sapiens) (UniProt P36969); assay: Primary qHTS Assay for Inhibitors of Recombinant Selenoprotein Glutathione Peroxidase 4 (GPX4) (AID 1845192); also: nearly all actives have a fitted effect of over 65% in size; also: potency is read from the fitted curve at half-maximal effect
Procedure, shortened: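 NADPH consumption followed by fluorescence at 340/450 nm, t=0 and after 15 min at room temperature. Reaction started with cumene hydroperoxide (0.5 mM final) after 30 min compound–GPX4 preincubation; final 200 nM GPX4, 100 nM GR, 1 mM GSH, 0.5 mM NADPH.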

[3] = Quantitative High-Throughput drug screen in 47 multiple myeloma cell lines against the NCATS MIPE library collection: FR4_PLB cell viability assay (AID 1918924; also: nearly all actives have a fitted effect of over 35% in size; also: potency is read from the fitted curve at half-maximal effect)
Procedure, shortened: (§1)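 Myeloma cells (500 per well) were exposed to MIPE 4.0 compounds by pin transfer and incubated 48 hours at 37C, 5% CO2. Viability was read as ATP by CellTiter-Glo luminescence, normalised to DMSO (100%) and media-only (0%) wells.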

[4] = Quantitative High-Throughput drug screen in 47 multiple myeloma cell lines against the NCATS MIPE library collection: AMO1_DSMZ cell viability assay (AID 1918927; also: nearly all actives have a fitted effect of over 30% in size; also: potency is read from the fitted curve at half-maximal effect)
Procedure, shortened: (§2)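 We plated 500 myeloma cells per well, pinned in MIPE 4.0 compounds, and incubated for 48 hours at 37C. ATP was then quantified with CellTiter-Glo, with DMSO and media-only wells defining 100% and 0%.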

[5] = Quantitative High-Throughput drug screen in 47 multiple myeloma cell lines against the NCATS MIPE library collection: ARD_JJKsccE7 cell viability assay (AID 1918929; also: potency is read from the fitted curve at half-maximal effect)
Procedure, shortened: as §2

[6] = Quantitative High-Throughput drug screen in 47 multiple myeloma cell lines against the NCATS MIPE library collection: KMM1_JCRB cell viability assay (AID 1918960); also: nearly all actives have a fitted effect of over 30% in size; also: potency is read from the fitted curve at half-maximal effect
Procedure, shortened: (§3)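 Viability screen: myeloma cells (500/well) incubated 48 h at 37 °C, humidified 5% CO2, with pinned library compounds; CellTiter-Glo added, luminescence read; DMSO wells set 100%, medium-only wells 0%.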

[7] = Quantitative High-Throughput drug screen in 47 multiple myeloma cell lines against the NCATS MIPE library collection: KHM11_PLB cell viability assay (AID 1918962); also: nearly all actives have a fitted effect of over 35% in size; also: potency is read from the fitted curve at half-maximal effect
Procedure, shortened: as §1

[8] = Quantitative High-Throughput drug screen in 47 multiple myeloma cell lines against the NCATS MIPE library collection: JIM3_ECACC cell viability assay (AID 1918963; also: nearly all actives have a fitted effect of over 35% in size; also: potency is read from the fitted curve at half-maximal effect)
Procedure, shortened: as §1

[9] = Quantitative High-Throughput drug screen in 47 multiple myeloma cell lines against the NCATS MIPE library collection: JIM1_ECACC cell viability assay (AID 1918964; also: potency is read from the fitted curve at half-maximal effect)
Procedure, shortened: as §2

[10] = Quantitative High-Throughput drug screen in 47 multiple myeloma cell lines against the NCATS MIPE library collection: INA6_PLB cell viability assay (AID 1918965; also: nearly all actives have a fitted effect of over 55% in size; also: potency is read from the fitted curve at half-maximal effect)
Procedure, shortened: (§4)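 CellTiter-Glo ATP luminescence gave viability after 48 h compound treatment at 37C of 500 multiple myeloma cells per well. Normalisation used DMSO-only wells as 100% and media-only wells as 0% viability; primary qHTS of approved and investigational drugs.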

[11] = Quantitative High-Throughput drug screen in 47 multiple myeloma cell lines against the NCATS MIPE library collection: EJM_DSMZ cell viability assay (AID 1918926; also: nearly all actives have a fitted effect of over 30% in size; also: potency is read from the fitted curve at half-maximal effect)
Procedure, shortened: as §2

[12] = Quantitative High-Throughput drug screen in 47 multiple myeloma cell lines against the NCATS MIPE library collection: Delta47_JCRB cell viability assay (AID 1918925; also: potency is read from the fitted curve at half-maximal effect; nearly all actives have a fitted effect of over 45% in size)
Procedure, shortened: as §2

[13] = Quantitative High-Throughput drug screen in 47 multiple myeloma cell lines against the NCATS MIPE library collection: ARP1_JJKsccF8 cell viability assay (AID 1918928; also: nearly all actives have a fitted effect of over 40% in size; also: potency is read from the fitted curve at half-maximal effect)
Procedure, shortened: as §3

[14] = Quantitative High-Throughput drug screen in 47 multiple myeloma cell lines against the NCATS MIPE library collection: Karpas620_DSMZ cell viability assay (AID 1918959); also: nearly all actives have a fitted effect of over 30% in size; also: potency is read from the fitted curve at half-maximal effect
Procedure, shortened: as §1

[15] = Quantitative High-Throughput drug screen in 47 multiple myeloma cell lines against the NCATS MIPE library collection: JJN3_DSMZ cell viability assay (AID 1918966; also: potency is read from the fitted curve at half-maximal effect; nearly all actives have a fitted effect of over 50% in size)
Procedure, shortened: as §2

[16] = Quantitative High-Throughput drug screen in 47 multiple myeloma cell lines against the NCATS MIPE library collection: Karpas417_ECACC cell viability assay (AID 1918961); settings: Karpas417 myeloma viability, CellTiter-Glo ATP luminescence, 48 h; viability (% of DMSO): at 45.8 µM (top of the series)
Procedure, shortened: as §4

[17] = target: Luciferin 4-monooxygenase (Photinus pyralis) (UniProt P08659); assay: Primary firefly luciferase (FLuc) qHTS assay for identification of artifact compounds. (AID 1845220); also: nearly all actives have a fitted effect of over 60% in size
Procedure, shortened: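 Cell-free, 1536-well qHTS. Buffer pH 7.6 with 0.01% Tween-20 and 0.05% BSA; 10 uM D-luciferin, 10 uM ATP; 10 nM P. pyralis luciferase; luminescence after 5 min.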

[18] = Primary fluorescence-based thiol-reactive (MSTI) qHTS assay for identification of artifact compounds. (AID 1845221); also: nearly all actives have a fitted effect of over 65% in size; also: potency is read from the fitted curve at half-maximal effect
Procedure, shortened: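 Probe: MSTI 4 uM, PBS pH 7.4, 2% DMSO. Incubation 1 h, RT, light-protected. Readout fluorescence 525/598 nm.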

[19] = tested on: Nanoluciferase (engineered Oplophorus gracilirostris luciferase); assay: Primary Nanoluciferase (NLuc) qHTS assay for identification of artifact compounds. (AID 1845222)
Procedure, shortened: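 Compounds are pinned into diluted (1:55) conditioned medium of NLuc-expressing S16 cells and held 15 min at room temperature protected from light. Nano-Glo substrate follows, and luminescence is read 5 min later.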

[20] = Primary redox qHTS assay for identification of artifact compounds. (AID 1845223)
Procedure, shortened: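 Redox-cycling detection via DTT (250 uM final) oxidation coupled to Amplex Red (25 uM)/HRP (250 mU/mL) in HBSS. 15 min preincubation plus 30 min after DTT, room temperature. Ex/Em 525/598 nm; 4-parameter Hill fit against DMSO and 10 uM DA3003.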

Measured: Potency

Chain of Phospholipid hydroperoxide glutathione peroxidase GPX4 (Homo sapiens) (P36969 whole entry, looked up): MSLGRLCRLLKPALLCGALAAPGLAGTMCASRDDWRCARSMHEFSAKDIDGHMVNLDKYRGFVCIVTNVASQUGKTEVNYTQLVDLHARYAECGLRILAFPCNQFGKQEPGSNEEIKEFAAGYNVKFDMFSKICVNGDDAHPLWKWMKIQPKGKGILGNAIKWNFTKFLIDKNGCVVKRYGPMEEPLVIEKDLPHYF
Chain of Glutathione peroxidase 1 (Homo sapiens) (P07203 whole entry, looked up): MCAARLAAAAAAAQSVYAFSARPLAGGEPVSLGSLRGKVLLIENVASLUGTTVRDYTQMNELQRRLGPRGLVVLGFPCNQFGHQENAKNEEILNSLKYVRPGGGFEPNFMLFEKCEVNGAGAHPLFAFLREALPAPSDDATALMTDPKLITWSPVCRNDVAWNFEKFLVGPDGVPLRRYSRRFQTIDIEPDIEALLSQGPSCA

C[C@]12CC[C@@H]3c4ccc(O)cc4C[C@@H](CCCCCCCCCS(=O)CCCC(F)(F)C(F)(F)F)[C@H]3[C@H]1CC[C@H]2O (stereo not given in full)
inactive: [1] | [2] | [3] | [4] | [5] | [6] | [7] | [8] | [9] | [10]

O=c1cc(-c2ccccc2)oc2cc(O)cc(O)c12
inactive: [1] | [2] | [3] | [11] | [7]
active: [4] 16.6 µM | [5] 26.4 µM | [6] 20.9 µM | [8] 16.6 µM

NC(CO)(CO)CCc1ccc(Sc2cccc(OCc3ccccc3)c2)cc1Cl
active: [12] 9.35 µM | [4] 20.9 µM | [13] 23.5 µM | [14] 16.6 µM | [6] 18.7 µM | [7] 7.43 µM | [8] 13.2 µM | [9] 16.6 µM | [10] 9.35 µM
inactive: [1] | [2]

CC(C)n1cnc2c(NCCCCCCNC(=O)OC(C)(C)C)nc(NCCO)nc21
inactive: [1] | [2] | [9]
active: [12] 14.8 µM | [11] 20.9 µM | [4] 4.69 µM | [5] 5.9 µM | [6] 7.43 µM | [8] 18.7 µM | [10] 23.5 µM

CC#CCn1c(N2CCC[C@@H](N)C2)nc2c1c(=O)n(Cc1nc(C)c3ccccc3n1)c(=O)n2C
active: [13] 2.96 µM
inactive: [1] | [2] | [3] | [11] | [4] | [5] | [14] | [6] | [7]

O=C(O)C(O)Cc1ccc(O)c(O)c1 (stereo not given)
active: [11] 23.5 µM | [13] 23.5 µM
inactive: [1] | [2] | [4] | [5] | [14] | [8] | [9]

CO[C@@H](C(=O)N1Cc2[nH]nc(NC(=O)c3ccc(N4CCN(C)CC4)cc3)c2C1)c1ccccc1
inactive: [1] | [2]
active: [3] 23.5 µM | [12] 6.62 µM | [4] 4.69 µM | [5] 26.4 µM | [7] 10.5 µM | [8] 4.69 µM | [9] 16.6 µM | [10] 0.372 µM

C[C@H](NC(=O)c1sccc1OCc1ccc(Cl)cc1)c1ccccc1
inactive: [1] | [2] | [5] | [14] | [6]

O=c1c(O)c(-c2ccc(O)cc2)oc2cc(O)cc(O)c12
active: [12] 20.9 µM | [4] 9.35 µM | [5] 13.2 µM | [14] 18.7 µM | [10] 16.6 µM
inactive: [1] | [2] | [3]

CN(C)Cc1cccc(N=C(c2ccccc2)c2c(O)[nH]c3cc(C(=O)N(C)C)ccc23)c1
inactive: [1] | [2] | [13]
active: [7] 5.9 µM | [8] 1.87 µM | [10] 18.7 µM

O=c1cc(-c2ccc(O)cc2)oc2cc(O)cc(O)c12
active: [3] 23.5 µM | [11] 4.18 µM | [13] 20.9 µM
inactive: [1] | [2]

Nc1ncnc2ccccc12
inactive: [1] | [2] | [3] | [13] | [5] | [14] | [8] | [9] | [10]

N#Cc1ccc(NC(=O)Nc2ccccc2Br)c2n[nH]nc12
active: [4] 14.8 µM | [5] 10.5 µM | [6] 20.9 µM | [9] 8.33 µM
inactive: [1] | [2] | [3] | [13] | [8]

CC(=O)OC1C(C)OC(Oc2c(-c3ccc(O)cc3)oc3cc(O)cc(O)c3c2=O)C(O)C1OC(C)=O (stereo not given)
active: [10] 9.35 µM
inactive: [1] | [2] | [13] | [7] | [8]

CCCCCNC(=O)N1CCC(CN(Cc2ccc(Cl)cc2)Cc2ccc([N+](=O)[O-])s2)C1 (stereo not given)
inactive: [2]
active: [1] 2.05 µM | [3] 23.5 µM | [4] 18.7 µM | [5] 20.9 µM | [14] 18.7 µM | [15] 23.5 µM

CC(C)(C)C(=O)Oc1ccc2c(c1)nc(NC(=O)c1cccc([N+](=O)[O-])c1)n2CCCO
active: [11] 13.2 µM
inactive: [1] | [2] | [4] | [5] | [14] | [8] | [9]

O=c1c(-c2ccc(O)cc2)coc2cc(O)ccc12
inactive: [1] | [2] | [3] | [11] | [4] | [5] | [6] | [16] | [8] | [9]

O=c1cc(CN2CCOCC2)occ1OCCCCCSc1ccnc2cc(C(F)(F)F)ccc12
inactive: [2] | [17] | [18] | [19]
active: [12] 6.62 µM | [4] 18.7 µM | [13] 20.9 µM | [5] 20.9 µM | [8] 4.69 µM | [9] 18.7 µM | [10] 7.43 µM

C[C@@H](O)[C@H]1C(=O)N2C(C(=O)O)=C(S[C@@H]3CN[C@H](C(=O)N(C)C)C3)[C@H](C)[C@H]12
inactive: [2]

CC(=O)CCCCn1c(=O)c2c(ncn2C)n(C)c1=O
inactive: [2] | [17] | [18] | [19] | [20]

Cn1c(N2CCCCS2(=O)=O)nc(C(=O)NCc2ccc(F)cc2)c(O)c1=O
inactive: [2] | [17] | [19] | [20] | [11] | [7] | [8]
active: [18] 1.34 µM

COC1CCC(N(C(=O)C2CCC(C)CC2)c2cc(C3=CCCCC3)sc2C(=O)O)CC1 (stereo not given)
active: [10] 23.5 µM
inactive: [1] | [5] | [14] | [6] | [9]

Cc1ccc(F)c(NC(=O)Nc2ccc(-c3cccc4[nH]nc(N)c34)cc2)c1
inactive: [1]
active: [3] 14.8 µM | [12] 13.2 µM | [4] 10.5 µM | [13] 26.4 µM | [5] 3.32 µM | [14] 20.9 µM | [6] 4.18 µM | [7] 8.33 µM | [8] 7.43 µM | [9] 1.87 µM | [15] 18.7 µM

CCN1CCC[C@H]1CNC(=O)c1cc(S(N)(=O)=O)ccc1OC
inactive: [2] | [17] | [18] | [19] | [20]

COc1ccc2c(Oc3ccc(NC(=O)c4c(C)n(CC(C)(C)O)n(-c5ccccc5)c4=O)cc3F)ccnc2c1
inactive: [2] | [17] | [18] | [19] | [20]
active: [3] 26.4 µM | [12] 23.5 µM | [5] 20.9 µM

CCS(=O)(=O)N1CC(CC#N)(n2cc(-c3ncnc4[nH]ccc34)cn2)C1
inactive: [17] | [18] | [19] | [20] | [5] | [6]
active: [2] 16.1 µM | [3] 16.6 µM | [4] 3.72 µM | [7] 11.8 µM | [8] 16.6 µM | [15] 11.8 µM

Reference: PubChem BioAssay (NCATS)
